The test system of assay [1] is XIP peptide (Xip251-270) binding. The experiment in a line: XIP fragment 251-270 binding compounds – biochemical, small-molecule microarray, fluorescence 635/667 nm, 0.1 µg/mL protein, primary screen (AID 1182). The note with it: fluorescent protein binding, 635 nm, higher = more signal, called active from +8 up or from −8 down.
The test system of a further assay is XIP peptide (Xip251-270). Briefly: compounds binding XIP fragment 251-270 – biochemical, small-molecule microarray, fluorescence 635/667 nm, 0.5 µg/mL protein, primary screen (AID 1183). The conditions noted are these: fluorescence 635 nm, higher = more signal.
A short description of assay [2]: blood-stage malaria parasite viability loss – strain 3D7, DAPI fluorescence, 100 nL, primary screen (AID 1184).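 Also: parasites grown inside human red blood cells in medium with human serum.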 The conditions noted are these: P. falciparum 3D7 growth, 3 d, higher = more signal.
In assay [3] the target is Homeobox protein Hox-A13 (Mus musculus) (UniProt Q62424). Briefly: disruptors of Hoxa13 oligonucleotide interaction – biochemical, fluorescence polarization, labeled oligonucleotide, primary screen (AID 1185). The conditions noted are these: Hoxa13:DNA binding, 15 min, higher = more signal, called active from +8 up or from −8 down. On the technique in general: Fluorescence polarisation rises when a labelled molecule tumbles more slowly, as on binding a larger partner.
Sequence of Homeobox protein Hox-A13 (Mus musculus) (Q62424 whole entry, looked up): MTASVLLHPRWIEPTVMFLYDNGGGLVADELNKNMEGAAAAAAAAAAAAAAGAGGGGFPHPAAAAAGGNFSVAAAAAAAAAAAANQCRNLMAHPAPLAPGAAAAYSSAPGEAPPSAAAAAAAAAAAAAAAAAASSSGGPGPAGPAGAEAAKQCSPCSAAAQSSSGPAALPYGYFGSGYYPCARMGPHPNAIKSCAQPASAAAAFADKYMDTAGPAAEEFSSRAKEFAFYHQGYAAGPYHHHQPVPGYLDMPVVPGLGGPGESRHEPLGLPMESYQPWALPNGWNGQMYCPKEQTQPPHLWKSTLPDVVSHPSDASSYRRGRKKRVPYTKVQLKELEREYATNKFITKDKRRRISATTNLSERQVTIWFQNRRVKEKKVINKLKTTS

Assay [4] is described as follows: blockers of DNA damage checkpoint Chk1 activation – imaging, HeLa, hydroxyurea, phospho-Chk1 antibody, percent positive cells, primary screen (AID 1186). The note with it: hydroxyurea-induced phospho-Chk1 immunofluorescence imaging, higher = more signal.
The nature of assay [5]: blockers of DNA damage checkpoint Chk1 activation – imaging, HeLa, hydroxyurea, phospho-Chk1 nuclear intensity, primary screen (AID 1187). The conditions noted are these: hydroxyurea-induced phospho-Chk1 immunofluorescence imaging, higher = more signal.

SMILES strings stand for the structures. Calls of active or inactive are those of the source. Unless noted, no rule for the calls is given here.

We go through 17 compounds from PubChem BioAssay.

Regarding `CO[C@H]1COC(=O)[C@@H](C)COC(=O)[C@H](Cc2ccccc2)NC(=O)CC=C[C@H]1C`, the composite z-score in assay [1] was -0.0968 (inactive); with XIP peptide (Xip251-270) it was 0.172. Moreover, the z-score in assay [2] was -0.178; in assay [3], 0.485 (inactive).

On to `C=CCc1cccc([C@H]2N[C@H](C(=O)O)CC[C@@H]2C)c1`, for which the figures for the composite z-score (in assay [1]; in the assay with XIP peptide (Xip251-270)) were 0.517 (inactive) and 0.921, respectively. Also, the z-score is -0.441 in assay [2] and 0.811 (inactive) in assay [3].

For the compound `CN1C(=O)C2C=CC(C(O)C3CC=CCC3)N(Nc3ccccc3)C2C1=O` (configuration not stated), the composite z-score in assay [1] was 0.769 (inactive); in the assay on XIP peptide (Xip251-270) it was 0.795. Also, the z-score was 0.235 in assay [2], -3.96 (inactive) in assay [3], 0.202 (inactive) in assay [4] and 0.25 (inactive) in assay [5].

Turning to `CSCC[C@@H]1NC(=O)CC=C[C@@H](C)COC(=O)[C@H](CCSC)NC(=O)CC=C[C@@H](C)COC1=O`, the composite z-score was 0.223 (inactive) in assay [1] and -0.467 in the assay on XIP peptide (Xip251-270). In addition, the z-score in assay [2] was -0.145; in assay [3] it was 1.03 (inactive).

Regarding `COc1cc2c(cc1OC)CN(C(=O)[C@@H]1[C@H]3C(=O)O[C@H](c4ccccc4)[C@H](c4ccccc4)N3[C@H](c3ccccc3OCCO)[C@@]13C(=O)Nc1ccccc13)CC2`, the composite z-score in assay [1] is 1.79 (inactive); in the assay with XIP peptide (Xip251-270), 0.829. In addition, the z-score in assay [2] was -2.18; in assay [3], 0.829 (inactive); in assay [4], 0.306 (inactive); in assay [5] it was 0.876 (inactive).

On to `O=C1C[C@@](C(=O)NCCN2CCOCC2)(c2ccc([N+](=O)[O-])cc2)[C@@H](c2ccc(CO)cc2)N1C1CCCCC1`, for which the composite z-score in assay [1] is 1.01 (inactive); in the assay with XIP peptide (Xip251-270) it was 0.818. Besides, the z-score in assay [2] was -1.6; in assay [3], -4.21 (inactive); in assay [4] it was -0.0132 (inactive); in assay [5] it was 0.434 (inactive).

Regarding `C=C(CCCC)/C(=C/C[C@@H](OC(=O)c1ccncc1)c1ccc(CO)o1)c1cnc2ccccc2c1`, the composite z-score in assay [1] is 0.518 (inactive); in the assay with XIP peptide (Xip251-270), 0.776. The z-score was -0.573 in assay [2], -4.65 (inactive) in assay [3], 0.222 (inactive) in assay [4] and -0.125 (inactive) in assay [5].

Regarding `CO[C@H]1COC(=O)[C@H](C)NC(=O)CC=C[C@@H](C)[C@H](NS(=O)(=O)c2ccc(C)cc2)COC(=O)[C@@H](OCc2ccccc2)C=C[C@@H]1C`, the composite z-score was -0.253 (inactive) in assay [1] and 0.72 in the assay with XIP peptide (Xip251-270). In addition, the z-score in assay [2] is -0.569; in assay [3] it was -1.21 (inactive).

As to `Cc1ccccc1C(O)C1C=CC2C(=O)N(c3ccccc3)C(=O)C2N1Nc1ccc(C#N)cc1` (configuration not stated), the composite z-score in assay [1] is 3.08 (inactive); in the assay with XIP peptide (Xip251-270), 0.761. Moreover, the z-score in assay [2] is -0.494; in assay [3], -0.699 (inactive); in assay [4], -0.873 (inactive); in assay [5], -0.982 (inactive).

Take `CC(c1ccccc1)C(O)C1C=CC2C(=O)N(C)C(=O)C2N1N(c1ccccc1)c1ccccc1` (configuration not stated): the composite z-score is 0.0311 (inactive) in assay [1] and -0.62 with XIP peptide (Xip251-270). Moreover, the z-score is -0.141 in assay [2], -4.26 (inactive) in assay [3], 0.75 (inactive) in assay [4] and -0.173 (inactive) in assay [5].

Consider `C=CC[C@@]1(C(=O)NCC(O)CO)N=C(c2ccc(OCCCO)cc2)O[C@@H]1c1ccccc1CN=[N+]=[N-]` (some centres not stated), for which the composite z-score in assay [1] was 0.336 (inactive); in the assay with XIP peptide (Xip251-270), -0.105. Also, the z-score is -2.34 in assay [2], -2.67 (inactive) in assay [3], -0.691 (inactive) in assay [4] and -0.873 (inactive) in assay [5].

As for `CCOC(=O)C[C@H]1[C@H](OC(=O)c2ccccc2-c2ccccc2)[C@@H](NC(=O)C2CCCCC2)c2cc(OCCCO)ccc2N1C(=O)c1ccccc1`, the composite z-score is -0.339 (inactive) in assay [1] and 0.0325 with XIP peptide (Xip251-270). Further, the z-score is -1.35 in assay [2], -3.05 (inactive) in assay [3], -0.319 (inactive) in assay [4] and -0.0975 (inactive) in assay [5].

Consider `O=C1O[C@@H](c2ccccc2)[C@@H](c2ccccc2)N2[C@@H](c3ccc(O)cc3)[C@]3(C(=O)Nc4ccc(C#CC5(O)CCCCCC5)cc43)[C@@H](C(=O)Nc3nc4ccccc4s3)[C@H]12`, for which the results for the composite z-score (in assay [1]; in the assay on XIP peptide (Xip251-270)) were 1.8 (inactive) and 0.756, respectively. Besides, the z-score was -0.697 in assay [2], -0.586 (inactive) in assay [3], -0.44 (inactive) in assay [4] and -0.169 (inactive) in assay [5].

Take `CC(C)N1CC=CC23O[C@@H]4/C=C\CCCOC(=O)C4[C@H]2C(=O)N(CCO)[C@@H]3C1=O` (some centres not stated): the figures for the composite z-score (in assay [1]; in the assay with XIP peptide (Xip251-270)) were 1.85 (inactive) and 0.122, respectively. Moreover, the z-score in assay [2] was -0.348; in assay [3], -5.41 (inactive); in assay [4], -1.32 (inactive); in assay [5] it was -0.544 (inactive).

Take `CO[C@@H]1COC(=O)CC=C[C@@H](C)[C@H](OC)COC(=O)CC=C[C@H]1C`: the composite z-score was -0.583 (inactive) in assay [1] and 0.428 in the assay on XIP peptide (Xip251-270). In addition, the z-score in assay [2] is 0.674; in assay [3], -0.26 (inactive).

Regarding `O=C(NCC(O)CO)[C@]1(Cc2ccccc2)N=C(c2ccc(OCCCO)cc2)O[C@@H]1c1ccccc1` (some centres not stated), the results for the composite z-score (in assay [1]; with XIP peptide (Xip251-270)) were 1.61 (inactive) and 0.776, respectively. Besides, the z-score in assay [2] was -1.62; in assay [3] it was -4.2 (inactive); in assay [4], -0.707 (inactive); in assay [5] it was -0.655 (inactive).

As to `C[C@H]1C2[C@H](Cc3ccccc3)NC(=O)[C@]23C(=O)N[C@H](Cc2ccccc2)C(=O)N[C@@H](Cc2ccccc2)C(=O)NC/C=C\C/C=C/C3[C@@H]2O[C@]12C` (some centres not stated), the composite z-score in assay [1] is -0.157 (inactive); in the assay on XIP peptide (Xip251-270), -0.564. In addition, the z-score in assay [2] was -0.873; in assay [3] it was -7.06 (inactive); in assay [4], 0.531 (inactive); in assay [5], 0.375 (inactive).
